Data from the supplement of paper PMC7156485.
Where a name gives a salt, the structure may show the parent alone. Values without a mark were called inactive.

Test system: HCC1569
Assay: H1.0 immunofluorescence intensity relative to DMSO (% of DMSO); higher = stronger H1.0 induction, active = 140 or more
Conditions: concentration: 10 µM; 24 h
Summary of the method: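 In 384-well plates holding 800 HCC1569 or TDF cells per well in RPMI with 10% FBS, compounds were tested at 10 µM for 24 h at 37 °C in triplicate. Fixation used 3.7% formaldehyde. Staining used a rabbit anti-H1.0 antibody with an AlexaFluor 647 secondary, plus DAPI. Each value, H1.0 nuclear intensity or cell number, is a median of replicates shown as percent of the plate control, and HCC1569 values were smoothed for positional effects.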
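Note: TDF is a line of transformed human dermal fibroblasts of mesenchymal origin.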

Structure (SMILES) | H1.0 immunofluorescence intensity
Cl.N=C(N=C(N)N)N1CCOCC1 [Moroxydine.HCl] | 88.6
C=C1C(=CC=C2CCCC3(C)C2CCC3C(C)CCCC(C)C)CC(O)CC1O (configuration not stated) [Alfacalcidol] | 101
CCCCCC(=O)c1c(O)c(Cl)c(OC)c(Cl)c1O [1-(3,5-dichloro-2,6-dihydroxy-4-methoxyphenyl)-1-hexanone] | 120
CS(=O)(=O)O.O=C1Nc2ccc(-c3cccnc3)cc2C1=Cc1ccc[nH]1 [JAK3 Inhibitor VI] | 130
O=C1c2c(O)ccc(O)c2C(=O)c2c(NCCNCCO)ccc(NCCNCCO)c21 [Mitoxantrone] | 120
CC(C)NCC(O)c1ccc(O)c(O)c1 (racemic) [DL-Isoproterenol] | 101
CC1=CCC2(C)CCC(O)(C(C)C)C2C(OC(=O)c2ccc(O)cc2)C1 (configuration not stated) [Ferutinin] | 107
CSCC[C@@H](C=O)NC(=O)[C@H](CC(C)C)NC(=O)[C@H](CC(C)C)NC(C)=O | 92.2
C=C(C)C1CCC2(C(=O)O)CCC3(C)C(CCC4C5(C)CCC(O)C(C)(C)C5CCC43C)C12 (configuration not stated) [Betulinic acid] | 97
N#CC(=C(N)Sc1ccccc1N)c1cccc(C(O)c2ccncc2)c1 (configuration not stated) [MEK Inhibitor I] | 176 (active)
COc1cc2c(Nc3ccc(NC(=O)c4ccccc4)cc3)ncnc2cc1OCCCN1CCOCC1 | 151 (active)
Cc1scc2c1N(C(=O)CN1CCN(C)CC1)c1ccccc1NC2=O.Cl.Cl [Telenzepine.2HCl] | 103
O=C1c2ccccc2-c2n[nH]c3cccc1c23 [JNK Inhibitor II] | 144 (active)
CCCC(=O)Oc1ccc2[nH]c(C(=O)c3cc4ccccc4[nH]3)cc2c1 [PDGF Receptor Tyrosine Kinase Inhibitor II] | 165 (active)
COc1cc(CNC(=O)CCCCC=CC(C)C)ccc1O [Capsaicin] | 95.8
CC(C)(C=O)Cc1cc(C(C)(C)C)c(O)c(C(C)(C)C)c1 | 97.1

Structure (SMILES) | H1.0 immunofluorescence intensity
CC(C)C[C@@H](C(=O)O)c1cc(-c2ccc(C(F)(F)F)cc2)cc(-c2ccc(C(F)(F)F)cc2)c1 | 115
NC(=O)c1cccc(NC(=O)/C=C/c2c[nH]c3ccccc23)c1 [(E)-3-(3-(1H-indol-3-yl)acrylamido)benzamide] | 118
CN1C(C(=O)Nc2ccccn2)=C(O)c2sccc2S1(=O)=O [Tenoxicam] | 93.3
COc1ccccc1N1CCN(CCCNc2cc(=O)n(C)c(=O)n2C)CC1.Cl [Urapidil hydrochloride] | 103
CCCCCOc1ccccc1C(O)CC#CCCCC(=O)OC (configuration not stated) | 89.2
CSc1ccc2c(c1)N(CCC1CCCCN1C)c1ccccc1S2.Cl (configuration not stated) [Thioridazine hydrochloride] | 155 (active)
COc1ccc(Cl)cc1C(=O)NCCc1ccc(S(=O)(=O)NC(=O)NC2CCCCC2)cc1 [Glyburide] | 109
N#Cc1c(N(CC(=O)[O-])CC(=O)[O-])sc(C(=O)[O-])c1CC(=O)[O-].[Sr+2].[Sr+2] | 105
Cc1cc(CS(=O)(=O)c2ccccc2)cc(OCc2ccc(CN3CCC[C@@H]3CO)cc2)c1 [PF-543 hydrochloride] | 122
OC[C@@H](O)[C@H]1NC[C@@H](O)[C@H]1O [1,4-Dideoxy-1,4-imino-D-mannitol hydrochloride] | 90.9
Cl.NC(CO)C(=O)NNCc1ccc(O)c(O)c1O (configuration not stated) [Benserazide hydrochloride] | 96.3
CCN(NO)C1=CC(=O)C(=O)C=C1 [ET-3,4-dephostatin] | 151 (active)
C=CCc1ccccc1OCC(O)CNC(C)C.Cl (configuration not stated) [Alprenolol hydrochloride] | 104
OC1CCN2Cc3ccccc3N=C12 (configuration not stated) [Vasicine] | 89.7
CN(C)C(=O)N=NC(=O)N(C)C [N,N,N',N'-Tetramethylazodicarboxamide] | 99.2
COc1ccc2c3c1OC1CC(O)C=CC31CCN(C)C2 (configuration not stated) [Galanthamine] | 94.8
